Data on 22 molecules can be found in PMC9911399, “Two distinct binding modes provide the RNA-binding protein RbFox with extraordinary sequence specificity”.

Sequences and labels used below:
B1: GUCUGGU (DNA:RNA)
RNA: GGGAGACCGGAAUUCAGAUUGUCCGUCUGGUUUAAAUCCCGUCGUAGCCACCA
DNA 1: CAATCTGAATTCCGGTCTCCC
DNA 2: TGGTGGCTACGACGGGATT
B2: AAACGGC (DNA:RNA)
RNA: B1 RNA with G25A, U26A, C27A, U28C, U31C
DNA 1: CAATCTGAATTCCGGTCTCCC
DNA 2: TGGTGGCTACGACGGGATT
B3: UCAUAGC (DNA:RNA)
RNA: B1 RNA with G25U, U26C, C27A, G29A, U31C
DNA 1: CAATCTGAATTCCGGTCTCCC
DNA 2: TGGTGGCTACGACGGGATT
B4: ACGGCGA (DNA:RNA)
RNA: B1 RNA with G25A, U26C, C27G, U28G, G29C, U31A
DNA 1: CAATCTGAATTCCGGTCTCCC
DNA 2: TGGTGGCTACGACGGGATT
B5: CUUUAUC (DNA:RNA)
RNA: B1 RNA with G25C, C27U, G29A, G30U, U31C
DNA 1: CAATCTGAATTCCGGTCTCCC
DNA 2: TGGTGGCTACGACGGGATT
B6: AAGCCUG (DNA:RNA)
RNA: GGGAGACCGGAAUUCAGAUUGUCCAAGCCUGUUAAAUCCCGUCGUAGCCACCA
DNA 1: CAATCTGAATTCCGGTCTCCC
DNA 2: TGGTGGCTACGACGGGATT
B7: CAGGCUA (DNA:RNA)
RNA: B6 RNA with A25C, C28G, G31A
DNA 1: CAATCTGAATTCCGGTCTCCC
DNA 2: TGGTGGCTACGACGGGATT
B8: ACACAAA (DNA:RNA)
RNA: B6 RNA with A26C, G27A, C29A, U30A, G31A
DNA 1: CAATCTGAATTCCGGTCTCCC
DNA 2: TGGTGGCTACGACGGGATT
B9: GGUUCUG (DNA:RNA)
RNA: B6 RNA with A25G, A26G, G27U, C28U
DNA 1: CAATCTGAATTCCGGTCTCCC
DNA 2: TGGTGGCTACGACGGGATT
B10: UGGCGUG (DNA:RNA)
RNA: B6 RNA with A25U, A26G, C29G
DNA 1: CAATCTGAATTCCGGTCTCCC
DNA 2: TGGTGGCTACGACGGGATT
B11: AGCAUGA (DNA:RNA)
RNA: B1 RNA with G25A, U26G, U28A, G29U, U31A
DNA 1: CAATCTGAATTCCGGTCTCCC
DNA 2: TGGTGGCTACGACGGGATT
B12: ACCAUGC (DNA:RNA)
RNA: B1 RNA with G25A, U26C, U28A, G29U, U31C
DNA 1: CAATCTGAATTCCGGTCTCCC
DNA 2: TGGTGGCTACGACGGGATT
B13: AUGCUGC (DNA:RNA)
RNA: B6 RNA with A26U, C29U, U30G, G31C
DNA 1: CAATCTGAATTCCGGTCTCCC
DNA 2: TGGTGGCTACGACGGGATT
B14: AGCAUAA (DNA:RNA)
RNA: B6 RNA with A26G, G27C, C28A, C29U, U30A, G31A
DNA 1: CAATCTGAATTCCGGTCTCCC
DNA 2: TGGTGGCTACGACGGGATT
B15: AGCAUGC (DNA:RNA)
RNA: B1 RNA with G25A, U26G, U28A, G29U, U31C
DNA 1: CAATCTGAATTCCGGTCTCCC
DNA 2: TGGTGGCTACGACGGGATT
B16: CAGCAUC (DNA:RNA)
RNA: B6 RNA with A25C, C29A, G31C
DNA 1: CAATCTGAATTCCGGTCTCCC
DNA 2: TGGTGGCTACGACGGGATT
B17: CAGCAUG (DNA:RNA)
RNA: B6 RNA with A25C, C29A
DNA 1: CAATCTGAATTCCGGTCTCCC
DNA 2: TGGTGGCTACGACGGGATT
B18: CAGCAUA (DNA:RNA)
RNA: B6 RNA with A25C, C29A, G31A
DNA 1: CAATCTGAATTCCGGTCTCCC
DNA 2: TGGTGGCTACGACGGGATT
B19: AGCCUGC (DNA:RNA)
RNA: B6 RNA with A26G, G27C, C29U, U30G, G31C
DNA 1: CAATCTGAATTCCGGTCTCCC
DNA 2: TGGTGGCTACGACGGGATT
B20: ACCAGCA (DNA:RNA)
RNA: B1 RNA with G25A, U26C, U28A, G30C, U31A
DNA 1: CAATCTGAATTCCGGTCTCCC
DNA 2: TGGTGGCTACGACGGGATT
B21: AGCCAGC (DNA:RNA)
RNA: B6 RNA with A26G, G27C, C29A, U30G, G31C
DNA 1: CAATCTGAATTCCGGTCTCCC
DNA 2: TGGTGGCTACGACGGGATT
B22: AUGCUUG (DNA:RNA)
RNA: B6 RNA with A26U, C29U
DNA 1: CAATCTGAATTCCGGTCTCCC
DNA 2: TGGTGGCTACGACGGGATT

Substitutions are numbered along the chain they refer to; changes in the protein carry UniProt numbers. In all, about 16,000 sequences were measured (“ka relative to ugcaugu”: median about 0.096, highest 2% from about 0.35 on). Many of the other results were omitted from the sample, so the highest values are more common in it than they were.

The target in this assay is T1, RBFOX1 RRM RbFoxmut (Fox-RRM*) (Homo sapiens, UniProt Q9NWB1 109-208, R118D;E147R;N151S;E152T).
T1 sequence: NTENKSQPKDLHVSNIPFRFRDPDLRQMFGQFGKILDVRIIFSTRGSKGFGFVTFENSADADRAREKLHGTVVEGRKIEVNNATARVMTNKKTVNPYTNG
Description: EMSA; HiTS-Eq, 1 nM pool, 10 min; buffer printed only for the single-RNA assays: 10 mM Tris pH 7.5, 150 mM NaCl, 3.4 mM EDTA, 0.001% NP-40, 30 C. As to conditions: tags: His6 N-terminal (pET28a); label: 5' 32P. The essentials: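 Purified RbFox RRM, wild type or mutant, was incubated for 10 min in 50 µL with 1 nM of a 5′-radiolabelled RNA pool carrying 7 randomized nucleotides, whose flanks were annealed to DNA oligonucleotides, over a series of increasing protein concentrations. Unbound RNA was resolved on 8% native PAGE, cut out, reverse-transcribed, barcoded by PCR and sequenced on an Illumina HiSeq 2500. Relative association constants were derived from changes in read counts for each RNA species versus the control reaction and normalised to the cognate motif.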
On the technique in general: In EMSA bound probe runs differently from free probe, usually more slowly.
As for B1, the binding signal was 0.192 KA relative to UGCAUGU.

As for B2, the binding signal is 0.085 KA relative to UGCAUGU.

For B3, the binding signal was 0.116 KA relative to UGCAUGU.

As for B4, the binding signal is 0.1 KA relative to UGCAUGU.

On to B5, for which the binding signal was 0.0598 KA relative to UGCAUGU.

On to B6, for which the binding signal is 0.0848 KA relative to UGCAUGU.

In the case of B7, the binding signal is 0.0916 KA relative to UGCAUGU.

Consider B8, for which the binding signal is 0.0812 KA relative to UGCAUGU.

As to B9, the binding signal was 0.208 KA relative to UGCAUGU.

As for B10, the binding signal is 0.321 KA relative to UGCAUGU.

Regarding B11, the binding signal was 0.524 KA relative to UGCAUGU.

B12: the binding signal is 0.0949 KA relative to UGCAUGU.

On to B13, for which the binding signal is 0.126 KA relative to UGCAUGU.

On to B14, for which the binding signal is 0.0973 KA relative to UGCAUGU.

Consider B15, for which the binding signal was 0.495 KA relative to UGCAUGU.

As to B16, the binding signal was 0.307 KA relative to UGCAUGU.

Take B17: the binding signal was 0.965 KA relative to UGCAUGU.

Take B18: the binding signal was 0.137 KA relative to UGCAUGU.

In the case of B19, the binding signal is 0.0804 KA relative to UGCAUGU.

As to B20, the binding signal is 0.121 KA relative to UGCAUGU.

As to B21, the binding signal was 0.0776 KA relative to UGCAUGU.

As to B22, the binding signal was 0.361 KA relative to UGCAUGU.
